Measurements from PubChem BioAssay (Tox21).
Records with an inconclusive call do not appear. Calls of active or inactive are those of the source. Calls come from the whole dose curve.

Assay: qHTS assay to identify small molecule agonists of H2AX - cell viability counter screen (AID 1224847); note: top concentration of the series differs between compounds; nearly all actives have a fitted effect of over 30% in size
Conditions: CHO-K1 viability, CellTiter-Glo luminescence, 3 h; series mostly up to 154 µM; activity change, negative = cytotoxicity: at the top concentration
Source text: National Center for Advancing Translational Sciences [NCATS]
NIH Chemical Genomics Center [NCGC]
U.S. Environmental Protection Agency [EPA]
National Institutes of Environmental Health Sciences [NIEHS]
National Toxicology Program [NTP]
U.S. Food and Drug Administration [FDA]
HTRF phospho-H2AX (Ser139) assay (Cisbio Bioassays, US) enables the quantitative detection of the histone variant H2AX when phosphorylated on serine 139. When double-stranded DNA breaks, either by ionizing radiation or endogenous physiological processes, H2AX becomes phosphorylated at Ser139. This phospho-Ser139 serves as a sensitive biomarker for the detection of such breaks, localizing the site of DNA repair. So, HTRF phospho-H2AX Ser139 is a pertinent assay to study genome stability, the cell cycle, DNA repair, and it serves as a biomarker for cancer, and to understand aging. Wild type CHO-K1 cells were used to identify the inducers of Phospho-H2AX Ser 139 from the Tox21 compound collections. Also cytotoxicity of the Tox21 10K compound library against the CHO-K1 cell line was tested by measuring the cell viability using CellTiter-Glo assay (Promega, Madison, WI).
Tox21 Assay Protocol Summary:
The CHO-K1 cells suspended in culture medium containing 10% FBS were dispensed at 1000 cells/ 3 ul/well in 1536-well white wall/solid bottom plates (Greiner Bio-One North America, NC) using a Multidrop Combi (Thermo Fisher Scientific Inc., Waltham, MA). After the assay plates were incubated at 37C overnight, 23 nl of compounds at 15 concentrations (from 5-48 columns) or positive control (from 1 to 4 columns) were transferred to the assay plates using a Pintool station (Wako, San Diego, CA) into each well resulting in a final DMSO concentration of 0.76%. After 3hr incubation at 37C, 3 uL/well CellTiter-Glo luminescent cell viability reagent (Promega Corporation, Madison, WI) was added using a Flying Reagent Dispenser (FRD) (Aurora Discovery, CA). After incubation at room temperature for 30 min, the luminescence intensity was read using a ViewLux plate reader (PerkinElmer, Waltham, MA).
% is set by controls: 0 for no effect and ±100 for the full control effect.

Compound	activity change, negative = cytotoxicity
CCCCc1ccc2c(n1)[C@@H](c1ccc(OC)cc1C[C@H](C)C(=O)O)[C@H](C(=O)O)[C@H]2c1ccc2c(c1)OCO2	0.607% (inactive)
NC(=O)N1c2ccccc2CC(=O)c2ccccc21	-0.516% [at 70.9 µM] (inactive)
CCN(CC#N)c1cccc(C)c1	-0.254% (inactive)
CC(C)CCCO	-6.56% (inactive)
Cc1onc(-c2c(Cl)cccc2Cl)c1C(=O)Cl	0.294% [at 70.9 µM] (inactive)
CC(=O)N[C@H]1[C@H]([C@H](O)[C@H](O)CO)OC(C(=O)O)=C[C@@H]1N=C(N)N	1.03% [at 70.9 µM] (inactive)
CCOC(=O)C1=NOC(c2ccccc2)(c2ccccc2)C1	-11.2% (inactive)
CC(C)(C)c1ccc(-c2ccc(C(C)(C)C)cc2)cc1	-13.7% (inactive)
CCOc1ccc2nc(S(N)(=O)=O)sc2c1	-2.13% [at 70.9 µM] (inactive)
CC(C)NNC(=O)c1ccncc1	1.7% [at 70.9 µM] (inactive)
CC(=O)O[C@@]12CO[C@@H]1C[C@H](O)[C@@]1(C)C(=O)[C@H](O)C3=C(C)[C@@H](OC(=O)[C@H](O)[C@@H](NC(=O)OC(C)(C)C)c4ccccc4)C[C@@](O)([C@@H](OC(=O)c4ccccc4)[C@H]21)C3(C)C	2% [at 70.9 µM] (inactive)
CCNS(=O)(=O)c1ccc(C)cc1	-6.61% (inactive)
COc1cc(C)nc(-n2nc(C)cc2OC)n1	4.3% [at 70.9 µM] (inactive)
CC(=O)Nc1ccc(OCC(O)CNC(C)C)cc1 (stereo not given)	0.521% [at 70.9 µM] (inactive)
CCN(Cc1ccccc1)c1ccccc1	-6.19% (inactive)
Cc1nc(C2CCCCC2)c(-c2ccc(S(N)(=O)=O)c(F)c2)o1	-1.05% [at 70.9 µM] (inactive)
CCOc1c(N2CCOCC2)cnn(C)c1=O	-0.588% [at 70.9 µM] (inactive)
NS(=O)(=O)Cc1noc2ccccc12	3.63% [at 70.9 µM] (inactive)
Cc1ccc(C(=O)Nc2ccc(S(=O)(=O)O)c3cc(S(=O)(=O)O)cc(S(=O)(=O)O)c23)cc1NC(=O)c1cccc(NC(=O)Nc2cccc(C(=O)Nc3cc(C(=O)Nc4ccc(S(=O)(=O)O)c5cc(S(=O)(=O)O)cc(S(=O)(=O)O)c45)ccc3C)c2)c1	5.59% [at 70.9 µM] (inactive)
Cc1ccc(C(=O)c2ccc(CC(=O)O)n2C)cc1	0.904% [at 70.9 µM] (inactive)

Compound	activity change, negative = cytotoxicity
Cc1cccc(C)c1NC(=O)CC12CCCN1CCC2	1.07% [at 70.9 µM] (inactive)
CCOc1ccccc1OCC	7.49% (inactive)
CN1CCN(c2cc3c(nn2)Oc2ccccc2N3C)CC1	0.295% [at 31.6 µM] (inactive)
CCOC(=O)CCC(=O)OCC	5.79% (inactive)
CCCCCCC1CCC(=O)O1 (stereo not given)	0.791% (inactive)
O=CN(CCO)CCO	2.16% (inactive)
CC1=CCC(O)(C(C)C)CC1 (stereo not given)	-0.792% (inactive)
O=S(=O)(O)c1cccc2ccccc12	-1.22% (inactive)
NC(=O)N[C@@H](CCC(=O)O)C(=O)O	0.325% [at 70.9 µM] (inactive)
CCCCCC(C)N (stereo not given)	0.587% [at 70.9 µM] (inactive)
C[C@H]1[C@H](NC(=O)/C(=N/OC(C)(C)C(=O)O)c2csc(N)n2)C(=O)N1S(=O)(=O)O (stereo in doubt)	-1.35% [at 70.9 µM] (inactive)
CN1[C@@H]2CC[C@H]1CC(OC(=O)C(O)c1ccccc1)C2 (stereo not given in full)	1.22% [at 70.9 µM] (inactive)
CC(=O)c1ccc2ccccc2c1	-3.44% (inactive)
FB(F)F	-1.67% (inactive)
O=C1CCCCCCCCCCCCCCO1	0.994% (inactive)
O=C(O)CNC(=O)c1ccc(CO)o1	-0.326% (inactive)
c1ccc2sc(SN3CCOCC3)nc2c1	0.0684% [at 70.9 µM] (inactive)
c1ccc(CCc2ccccc2)cc1	-1.52% (inactive)
COc1cc2c(cc1OC)-c1cc3ccc(OC)c(OC)c3c[n+]1CC2	0.0814% (inactive)
CO/N=C(\C(=O)N[C@@H]1C(=O)N2C(C(=O)O)=C(CSc3nc(=O)c(O)nn3C)CS[C@H]12)c1csc(N)n1	0.28% [at 70.9 µM] (inactive)
